# Measured values published in PubChem BioAssay AID485344 (National Center for Advancing Translational Sciences (NCATS), 2010).
# Values joined by “and” are separate entries in the source; they are usually repeats but may differ in a detail not shown here. Equal values may be shown once. In all, about 340,000 compounds went through this assay and about 6,900 (2%) were called active. Cut-off read from the data, not from the text of the source: active = inhibition above about 30%; inactive = below that, where a call was filed. Only a selection was taken, and actives are over-represented in it overall. Where a structure was tested more than once in an assay, its records may differ in their call.
# Target: D(2) dopamine receptor (Homo sapiens) (UniProt P14416)
# Sequence (P14416 whole entry, looked up): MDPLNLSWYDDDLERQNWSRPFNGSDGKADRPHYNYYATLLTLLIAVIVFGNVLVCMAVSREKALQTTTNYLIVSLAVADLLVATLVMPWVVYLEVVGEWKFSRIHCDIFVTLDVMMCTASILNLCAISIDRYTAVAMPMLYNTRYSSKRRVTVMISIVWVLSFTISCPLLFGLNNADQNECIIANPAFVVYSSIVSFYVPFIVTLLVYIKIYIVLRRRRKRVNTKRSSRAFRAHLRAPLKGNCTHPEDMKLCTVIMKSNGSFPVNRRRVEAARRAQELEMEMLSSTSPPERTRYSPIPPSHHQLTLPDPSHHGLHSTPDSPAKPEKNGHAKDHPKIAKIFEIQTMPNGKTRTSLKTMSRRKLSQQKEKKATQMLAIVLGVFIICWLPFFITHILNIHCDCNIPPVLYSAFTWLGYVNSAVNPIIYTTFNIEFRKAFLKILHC
# Test: HTS Assay for Allosteric Antagonists of the Human D2 Dopamine Receptor: Primary Screen for Antagonists; note: 0% is about no effect
# Settings: HEK293 TREx D2 cells, calcium flux, dopamine EC80; at 10 µM; stronger effect = higher value
# Procedure, shortened: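 Tetracycline-induced HEK293 T-REx cells expressing D2 force-coupled to calcium signalling were dye-loaded, exposed to compound for 180 s, then challenged with an EC80 of dopamine; calcium flux was followed kinetically for a further 180 s.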
row,Structure (SMILES),inhibition
1,COc1cc(OC)c(C(=O)OCC(=O)N2CC(=O)Nc3ccccc32)cc1OC,-2.09% (inactive)
2,CN1CCN(c2ccc(NC(=O)c3ccc4c(c3)OCCO4)cc2Cl)CC1,-3.57% (inactive)
3,NC(=O)c1nsc(C(=O)N(CCCN2CCOCC2)C(C(=O)NC2CCCCC2)c2ccc(Cl)cc2)c1N (centres undefined),30.5% (active)
4,CCN(C(=O)CSc1nc(N)cc(=O)[nH]1)C1CCS(=O)(=O)C1 (centres undefined),10.5% (inactive)
5,N/C(=N\OC(=O)c1ccc2c(c1)OCO2)c1ccc(Br)cc1,46.1% (active)
6,Cc1ccccc1C(=O)NC(=S)Nc1ccc(N2CCN(C(=O)c3ccccc3)CC2)cc1,-1.88% (inactive)
7,Cc1n[nH]c(=O)c2c(NC(=O)CSc3ccccc3F)oc(C)c12,0.909% (inactive)
8,Cc1c(NC(=S)Nc2ccccc2)c(=O)n(-c2ccccc2)n1C,-10.1% (inactive)
9,Cc1ccc(OCCCC(=O)Nc2ccc3c(c2)OCCO3)cc1,-2.09% (inactive)
10,Cc1ccc(C(=O)OC(C)CN2CCOCC2)cc1 (centres undefined),12.8% (inactive)
11,Fc1ccccc1Cn1cnc(NC(=S)NCCc2ccccc2)n1,40.1% (active)
12,Cc1nnc(NC(=O)c2ccc3nccnc3c2)s1,3.14% (inactive)
13,CC1CCCCC1NC(=O)COC(=O)Cc1ccc(Cl)cc1 (centres undefined),-14.4% (inactive)
14,C=CCN1C(=O)C(O)(CC(=O)c2ccc(Cl)cc2)c2ccccc21 (centres undefined),0.63% (inactive)
15,NS(=O)(=O)c1ccc(CNC(=O)c2cccc(Oc3ccccc3)c2)cc1,9.32% (inactive)
16,O=C(CCc1nnc(CCCCc2ccccc2)o1)NC(c1cccnc1)C(F)(F)F (centres undefined),32.7% (active)
17,Cc1ccc(CNC(=O)COc2ccc(S(=O)(=O)NC(C)C)cc2)cc1,6.5% (inactive)
18,CCN(CC(=O)Nc1c(F)cccc1F)C(=O)C1CCC1,-5.66% (inactive)
19,CC(C)Oc1ccc(S(=O)(=O)N2CCOCC2)cc1NC(=O)C1CCCC1,-5.29% (inactive)
20,COc1ccccc1C(CNC(=O)c1ccc(C)c(S(=O)(=O)N2CCCCC2)c1)N(C)C (centres undefined),8.09% (inactive)

row,Structure (SMILES),inhibition
1,O=C(CNc1ccccc1N1CCCC1=O)Nc1cc(Cl)ccc1-n1cncn1,8.23% (inactive)
2,CCCCSc1[nH]c(=O)c(C(=O)OCC)cc1C#N,30.2% (active)
3,Cc1cc(C)cc(OCC(=O)Nc2ccc(N3CCOCC3)cc2N2CCOCC2)c1,-19.7% (inactive)
4,O=c1nc2s/c(=C\c3ccco3)c(=O)n2nc1Cc1ccccc1,-1.5% (inactive)
5,O=C(NCCc1ccc(F)cc1)c1ccc2nccnc2c1,-19% (inactive)
6,CCCCOC(=O)c1[nH]c(C)c(C(=O)OC)c1C,-12.8% (inactive)
7,Cc1cccc(C(=O)NNC(=O)CSc2nnc(C(C)C)n2C)c1,41.8% (active)
8,Cc1ccc(F)cc1NC(=O)CSCc1c(C)noc1C,13.7% (inactive)
9,O=C(Cc1ccc(F)cc1)N/N=C/c1ccc2c(c1)OCO2,-1.11% (inactive)
10,CC(O)CNCCOc1cccc(Oc2ccccc2)c1 (centres undefined),-19.3% (inactive)
11,CCCn1nnnc1NCc1ccc(OC)cc1,-21.1% (inactive)
12,COc1ccc(CNC(=O)C(NS(=O)(=O)c2cccc3nsnc23)C(C)C)cc1 (centres undefined),7.26% (inactive)
13,Nc1c(N(Cc2ccco2)C(=O)c2cccc(F)c2)c(=O)[nH]c(=O)n1Cc1ccccc1,11.2% (inactive)
14,Cn1c(SCC(=O)c2cccs2)nnc1-c1ccco1,-10.8% (inactive)
15,CCOc1ccccc1OCCCNCc1ccccc1,50% (active)
16,Cc1[nH]c2ccccc2c1C(=O)C(C)Sc1nnc(C2CC2)o1 (centres undefined),-40.9% (inactive)
17,COc1ccccc1C1=CC(=O)C[C@H](c2ccc(F)cc2)C1,4.4% (inactive)
18,Cc1ccc(CN2CCN(/N=C/c3ccco3)CC2)c(C)c1,-9.84% (inactive)
19,O=C(O)CSc1ccc(S(=O)(=O)N2CCCC2)cn1,-7.84% (inactive)
20,Cc1ccc(OCCC(=O)Nc2ccc(S(=O)(=O)Nc3nccs3)cc2)cc1,23.7% (inactive)

row,Structure (SMILES),inhibition
1,C/C(N)=C(/C#N)C(=O)COC(=O)CNS(=O)(=O)c1ccc(C)cc1,12.5% (inactive)
2,COC(=O)[C@H]1[C@H]2C[C@H]3c4[nH]c5ccccc5c4CCN3C[C@@H]2CC[C@@H]1O,-5.26% (inactive) and 43.4% (active)
3,CC(=O)N1CCc2c(sc(NC(=O)CCS(=O)(=O)c3ccc(C)cc3)c2C(N)=O)C1,-1.82% (inactive)
4,COc1ccc(Cc2nnc(NC(=O)c3ccc(OC)cc3OC)s2)cc1,2.14% (inactive)
5,Cc1ccsc1C(C(=O)NC1CCCCC1)N(C(=O)Cc1cccs1)C1CC1 (centres undefined),2.03% (inactive)
6,N#C[C@]1(S(=O)(=O)c2ccccc2)C[C@@H]2ON=C(c3cccc(Br)c3)[C@@H]2C1,41.5% (active)
7,O=[N+]([O-])c1cc(S(=O)(=O)NCCc2ccccn2)ccc1Cl,9.65% (inactive)
8,Clc1ccc(CN2CCCCCC2)cc1Cl,26.4% (inactive)
9,CC(NC(=O)c1ccc(S(=O)(=O)Nc2ccccc2)cc1)c1ccc(S(N)(=O)=O)cc1 (centres undefined),11.4% (inactive)
10,CCC(C(=O)OCCN(CC)CC)c1ccccc1 (centres undefined),6.37% (inactive)
11,O=[N+]([O-])c1ccc(NCCCN2CCOCC2)c(Cl)c1,-7.9% (inactive)
12,O=C(Nc1nnc(CCc2ccccc2)s1)C1CCCO1 (centres undefined),-19.8% (inactive)
13,Cc1cccc(OCC(O)Cn2c(=N)n(CCN3CCOCC3)c3ccccc32)c1 (centres undefined),31.7% (active)
14,c1ccc(-c2ccccc2OCCN2CCCCC2)cc1,26.6% (inactive)
15,O=C(C1CCC1)N1CCN(S(=O)(=O)c2ccc([N+](=O)[O-])cc2)CC1,-8.41% (inactive)
16,CCC1(CC)Cc2ccccc2-c2nc3ccccc3c(=O)n21,5.55% (inactive)
17,Cc1cc(Br)ccc1NC(=S)NC1CCCC1,9.66% (inactive)
18,Cc1ccc(N2CC(C(=O)Nc3cc(Cl)ccc3-n3cncn3)CC2=O)cc1 (centres undefined),-16.3% (inactive)
19,CCOC(=O)CNc1nc(Cl)nc(Nc2ccccc2)n1,6.97% (inactive)
